# The campaign covered roughly 55,000 compounds. About 340 (0.62%) were called active. Another 3% or so got no clear call; they are omitted. The full list was thinned out, with actives kept by preference. Values without a mark were called inactive. The call rests on the fitted dose curve; in most records, active means well fitted cell-killing curve with a large enough effect; inconclusive means small, poorly fitted or top-dose-only effect; inactive means no such curve, though single readings can be large or run the other way.
# Experiment: qHTS Screen for Compounds that Selectively Target Cancer Cells with p53 Mutations: Cytotoxicity of p53 Null Cells at the Permissive Temperature; further: nearly all actives have a fitted effect of over 55% in size;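 on activity change, negative = cytotoxicity: 0% = DMSO only and -100% = full killing by 100 µM tamoxifen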
# Settings: H1299-neo p53 null cells, ATP luminescence, 24 h, 32C; series mostly up to 46.1 µM; activity change, negative = cytotoxicity: at the top concentration
# In short: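 H1299-neo (p53-null) cells, 600/well, were pre-incubated overnight at 37C, then exposed to compounds at up to 46 uM for 24 hr at 32C. Viability was measured as ATP content by luminescence, and AC50 values came from Hill fits.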
# Potency means the concentration at half of the fitted maximal effect.
Compound,"activity change, negative = cytotoxicity [%]",Potency
O=C(OCc1cc(=O)n2nc(C3CC3)sc2n1)c1ccccc1Cl,-2.28,
Cc1ccc2nc3c(cc(C(=O)NC4CCCCC4)c(=N)n3C(C)C)c(=O)n2c1,2.45,
Cc1ccc(C)c(N2CCN(C(=O)C3CCC(CNS(=O)(=O)c4cccs4)CC3)CC2)c1 (stereo not given),41.1,
CCC(C(=O)Nc1cccc(-c2nc3cccnc3s2)c1C)c1ccccc1 (stereo not given),5.41,
COc1ccc(C(=O)COC(=O)CCCC(=O)Nc2cc(C(F)(F)F)ccc2Cl)cc1,2.12,
COc1cccc(C(c2c(O)cc(C)n(Cc3ccco3)c2=O)N2CCN(c3ccccc3)CC2)c1 (stereo not given),-0.758,
COc1ccc(C(=O)NCC(c2ccc(N(C)C)cc2)N2CCc3ccccc32)c(OC)c1 (stereo not given),0.255,
COc1ccccc1Nc1c2c(nc3ccc(NC(=O)/C=C/c4cc(OC)c(OC)c(OC)c4)cc13)CCCC2,,15.8 µM (active)
CCCCc1nn2c(=O)cc(COC(=O)c3cccc(NC(=O)COc4ccccc4)c3)nc2s1,-9.02,
Cc1ccc(CNC(=O)CCNS(=O)(=O)c2ccc3c(c2)oc(=O)n3C)cc1,-2.38,
CCC(CC)c1nn2cc(-c3ccccc3)nc2s1,,6.31 µM (active)
CC(C)C(OC(=O)c1cccs1)C(=O)NC1CCCCC1 (stereo not given),-5.17,
O=c1c2cccnc2n(Cc2cccc(F)c2)c(=O)n1Cc1ccccc1Cl,-7.53,
O=C(NC1CCCCC1)c1ccc2c(c1)N(Cc1ccc(Cl)cc1)C(=O)c1ccccc1S2=O (stereo not given),-5.35,
Cc1cccc(-c2nnc(SCC(=O)N3CCCc4ccccc43)o2)c1,1.58,
Cc1cc(-c2ccc(C)c(S(=O)(=O)N3c4ccccc4CC3C)c2)on1 (stereo not given),13.3,
Cc1cccc(OCc2ccc(C(=O)Nc3ccc(F)cc3)cc2)c1,-16.1,
Cc1cccc2c(=O)cc(CSc3ccccc3NC(=O)C(C)C)[nH]c12,-4.09,
COc1cccc(C2C(C(=O)Nc3ccc(C)cc3C)=C(C)Nc3c(C(=O)Nc4ccccc4)cnn32)c1 (stereo not given),30.5,
Cc1ccc2nc(/C(C#N)=C/c3ccccc3F)[nH]c2c1,-5.46,
COC(=O)c1ccc(NC(=O)CSc2nncc3ccc(OC)c(OC)c23)cc1,-6.26,
O=C(CC1N=C2c3ccccc3N=C(SCc3ccc(F)cc3)N2C1=O)NCc1cccs1 (stereo not given),8.54,
COc1ccc(OC)c(NC(=O)Cn2c(=O)n(Cc3ccccc3)c(=O)c3ccccc32)c1,5.5,

Compound,"activity change, negative = cytotoxicity [%]",Potency
CCOc1ccc(C(O)Cc2nc3ccccc3n2C)cc1 (stereo not given),-7.33,
CCOC(=O)CSc1nc2ccc(C)cc2[nH]1,-2.59,
Cc1cccc(N2CCN(C3=C(c4ccccc4)C(=O)c4ccccc43)CC2)c1C,4.86,
COc1cccc(CNCc2c(C(=O)O)n(Cc3ccc(C)cc3)c3cc(C)ccc23)c1OC,-5.03,
Cc1cc2c(cc3c(SCc4nc(-c5ccccc5)oc4C)nnc(C)n32)o1,0.258,
CC(C)C(=O)Nc1cccc(NC(=O)c2ccc([N+](=O)[O-])cc2Cl)c1,-9.2,
Cn1c(=NC(=O)c2ccc3c(c2)OCCO3)sc2cc(S(C)(=O)=O)ccc21,0.0269,
COc1ccc(N2CCN(c3cc(C)nc4nncn34)CC2)cc1,0.606,
CCCC(=O)Nc1cccc(NC(=S)NC(=O)C(C)Oc2ccc(Cl)cc2Cl)c1 (stereo not given),-5.63,
CC1CCN(C(=O)Cn2c(=O)n(-c3ccc(Cl)cc3)c(=O)c3c4c(sc32)CCC4)CC1,0.896,
CCOC(=O)c1ccc(NC(=O)C2CC(=O)NC(=Nc3ccc(C)c(C)c3)S2)cc1 (stereo not given),-12.3,
CCCn1c(=N)c(C(=O)NCc2ccccc2)cc2c(=O)n3cccc(C)c3nc21,11,
O=C(NC1CC(=O)N(c2ccc(Cl)cc2)C1)C1CCCC1 (stereo not given),3.83,
COc1ccc(S(=O)(=O)n2nc(C)c(S(=O)(=O)N3CCCCCC3)c2C)cc1,-2.68,
O=C(NCc1ccc(F)cc1)c1ccc(Cn2c(SCc3ccc(F)cc3)nc3cccnc32)cc1,-23.4,
CCN(Cc1ccccc1)C(=O)c1cn(-c2cccc(OC)c2)c(=O)c2ccccc12,3.16,
Cc1nn2c(=O)cc(COC(=O)c3ccccc3NC(=O)COc3ccccc3C)nc2s1,-5.39,
O=C(NCC(c1ccc(Cl)cc1)N1CCOCC1)c1ccccc1F (stereo not given),0.172,
CN(C)CCCO/N=C(\c1ccccc1)c1ccncc1,3.09,
COc1cccc(C(=O)NCC(=O)OCc2cc(=O)n3ccsc3n2)c1,-11.1,
COc1ccc2cc(-c3nc(Cl)c4c5c(sc4n3)CC(C)CC5)c(=O)oc2c1 (stereo not given),-0.526,
Cc1nn2c(=O)cc(COC(=O)c3cccc(NC(=O)COc4ccccc4Cl)c3)nc2s1,,12.6 µM (active)

# — PubChem BioAssay AID903 (National Center for Advancing Translational Sciences (NCATS), 2007)
